This is part of a sample that, as a whole, favours compounds with a hit. Of some 83,000 tested, about 20% had one in any assay.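 For each line, cells grew in 96-well plates with the test compound present at a single concentration for 48 hours.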 The source made the active and inactive calls. Rule for the calls: active = growth percent below 10; inactive = the rest.
How the values were obtained:
Test in all cases: NCI-60 one-dose screen, 48 h (100 = growth as untreated, 0 = no growth, -100 = all killed)
Conditions in all cases: 10 µM unless noted
[1] = test system: SK-MEL-2 melanoma
[2] = test system: EKVX NSCLC
[3] = test system: SN12C renal
[4] = test system: UO-31 renal
[5] = test system: TK-10 renal
[6] = test system: ACHN renal
[7] = test system: A498 renal
[8] = test system: CCRF-CEM leukemia
[9] = test system: MOLT-4 leukemia
[10] = test system: CAKI-1 renal

Measured: growth

COc1cc(/C=C2\C(=O)N(CC(O)COc3cc(O)c4c(=O)cc(-c5ccccc5)oc4c3)c3ccccc32)cc(OC)c1O (stereo not drawn)
inactive: [1] 82.2% | [2] 78.8% | [3] 84% | [4] 50.6% | [5] 137% | [6] 80.4% | [7] 105% | [8] 59.1% | [9] 63.8%

O=[N+]([O-])c1ccc(/C=N\Nc2ccccc2)cc1
inactive: [1] 49.5% | [2] 76.6% | [3] 87.3% | [4] 65.5% | [5] 111% | [6] 72.6% | [10] 72.8% | [7] 75.3% | [9] 89.7%

NCCn1cc(-c2nc(-c3c[nH]c4ncccc34)cs2)c2ccccc21
inactive: [1] 103% | [2] 53.6% | [3] 78.7% | [4] 51.3% | [5] 148% | [6] 82.9% | [7] 88.2% | [8] 88.5% | [9] 96.4%

COc1cccc(-c2nn(-c3ccccc3)cc2-c2ccnc(NCCCNS(=O)(=O)c3cccc(F)c3)c2)c1
active: [1] 4% | [4] 9.64% | [9] -3.37%
inactive: [2] 45.1% | [3] 32.3% | [5] 36.9% | [6] 19.4% | [10] 32.4% | [7] 30.4% | [8] 11.4%

CC1(C)C(=O)/C(=C\c2cccnc2)C[C@]2(C)[C@H]3CC[C@@H]4[C@@H](C(=O)/C=C/c5ccncc5)CC[C@@]4(C)[C@]3(C)CC[C@@H]12
active: [1] -3.01% | [3] 8.09% | [4] -94.5% | [6] -78.8% | [8] 8.73% | [9] 8.03%
inactive: [2] 50.4% | [5] 65.6% | [10] 28.4% | [7] 47.3%

N=C(N)c1ccc(-c2ccc(-c3cc(F)cc(F)c3)o2)nc1
inactive: [1] 106% | [2] 90.4% | [3] 86.9% | [4] 69.8% | [5] 124% | [6] 90% | [10] 78.5% | [7] 90.3% | [9] 73.8%
active: [8] -35.6%

CC1(C)NC2=C(C(Nc3cccnc3)N1)C(c1ccc([N+](=O)[O-])cc1)C(C(=O)c1ccc(N=[N+]=[N-])cc1)O2 (stereo not drawn)
inactive: [1] 107% | [2] 99.8% | [3] 101% | [4] 88.3% | [5] 97.1% | [6] 102% | [10] 102% | [7] 108% | [8] 98.8% | [9] 102%

CCCCCCCN(CCCCCCC)C(=N)c1ccnc2ccccc12
active: [1] -46.5% | [2] -15.6% | [3] -42% | [4] -62.5% | [6] -81.9% | [10] 3.85% | [7] -17.2% | [9] -16.5%
inactive: [5] 14.9%

Nc1ccc(Br)cn1
inactive: [1] 98.8% | [2] 110% | [3] 96.3% | [4] 93.4% | [5] 107% | [6] 109% | [10] 113% | [8] 80.4% | [9] 91.5%

Cc1cc(N2CCOCC2)nc(N(CCCNc2ccnc3cc(Cl)ccc23)Cc2ccco2)n1
active: [9] 9.42%
inactive: [1] 11.9% | [2] 49.4% | [3] 40.4% | [4] 32.2% | [5] 47.9% | [6] 46.9% | [7] 45.2% | [8] 30.6%

COC(c1ccccc1)(c1ccccc1)c1ccccc1
inactive: [1] 118% | [2] 85.3% | [3] 97% | [4] 105% | [5] 123% | [6] 101% | [10] 72.1% | [7] 104% | [8] 131% | [9] 123%

Cc1cccc(C)c1NC(=O)CSC(=S)N1CCCCC1
inactive: [1] 97.6% | [2] 97.2% | [3] 110% | [4] 85.6% | [5] 89% | [6] 101% | [7] 99.3% | [8] 101% | [9] 87.8%

CC1(C)C(=O)CC[C@]2(C)[C@H]3C(=O)C=C4[C@@H]5C[C@@](C)(C(=O)NCCNCCN)CC[C@]5(C)CC[C@@]4(C)[C@]3(C)CC[C@@H]12
inactive: [1] 121% | [2] 105% | [3] 86% | [4] 76.8% | [5] 147% | [6] 104% | [10] 92.5% | [7] 101% | [8] 75.9% | [9] 82.5%

— PubChem BioAssay (NCI)
